Compound activity deposited in PubChem by National Center for Advancing Translational Sciences (NCATS).
Shown are actives, neighbours in structure and some others; about 7.4% of the full set was active somewhere.
NPC1 prom act = qHTS Assay for NPC1 Promoter Activators. Huh7 NPC1 promoter luciferase reporter, 24 h. Potency, µM (series often up to 9.22 µM), hits mostly activators. 320,000 compounds, 2.4% hits; further: nearly all actives have a fitted effect of over 60% in size
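NPC1 promoter–luciferase Huh7 cells; 24 h compound; luminescence.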
SMN2 splice up = qHTS Assay for Enhancers of SMN2 Splice Variant Expression; 210,000 compounds, 2.8% hits; Potency, µM (doses to about 46.1 µM), hits mostly activators; HEK293 SMN2-luciferase splicing reporter, luminescence, 30-36 h; further: nearly all actives have a fitted effect of over 55% in size
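HEK293 cells carry an SMN2 […]–luciferase reporter in which exon 7 inclusion puts luciferase in frame. Cells were plated 10-12 h before compound addition, then incubated 30-36 h at 37C. ONE-Glo luminescence was read; sodium butyrate at 4.5 mM final served as control.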
ELG1 genotox = qHTS screen for small molecules that induce genotoxicity in human embryonic kidney (HEK293T) cells expressing luciferase-tagged ELG1 | HEK293T ELG1-luciferase reporter, luminescence, 16 h | Potency, µM (top dose mostly 46 µM), most hits filed as activators | 330,000 compounds, 1.3% hits; further: nearly all actives have a fitted effect of over 60% in size
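DMSO vehicle served as control against compound-treated ELG1-luciferase HEK293T cells; exposure lasted 16 hr at 37 °C and 5% CO2, followed by ONE-Glo luminescence detection after 30 min.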
KinaseGlo FLuc = Counterscreen for Luciferase (Kinase-Glo TM) Inhibition; Luciferin 4-monooxygenase (Photuris pensylvanica), Q27757; AID 1379, 2008; 200,000 compounds, 0.28% hits; Potency, µM (titrated, usually from 38.3 µM), usual class: inhibitors; Kinase-Glo luciferase, ATP luminescence, 8 min; further: nearly all actives have a fitted effect of over 60% in size
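Kinase-Glo luciferase light output from ATP and luciferin was measured with 10 uM ATP, within the enzyme's linear range. Buffer: 50 mM imidazole pH 7.2, 50 mM KCl, 7 mM MgCl2, 0.01% Tween 20, 0.05% BSA; luminescence read after 8 min at ambient temperature.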
Rab9 prom act = qHTS Assay for Rab9 Promoter Activators | Huh7 Rab9 promoter-luciferase reporter, luminescence, 24 h | 320,000 compounds, 2.8% hits | AID 485297, 2010 | Potency, µM (doses to about 9.22 µM), actives largely listed as activators; further: nearly all actives have a fitted effect of over 60% in size
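Stable Rab9-luc Huh7, 1500 cells/well, 2 h settle; cmpd in DMSO, 24 h, 37 °C/5% CO2; luciferase reagent 10 min RT; luminescence.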
FLuc counter = qHTS profiling assay for firefly luciferase inhibitor/activator using purifed enzyme and Km concentrations of substrates (counterscreen for miR-21 project); purified FLuc, Km substrates, luminescence inhibition; Potency, µM (series often up to 57.5 µM), most hits filed as inhibitors; 360,000 compounds, 6.9% hits; Luciferin 4-monooxygenase (Photinus pyralis), P08659; AID 588342, 2011; further: nearly all actives have a fitted effect of over 55% in size
Target sequence (P08659 whole entry, looked up): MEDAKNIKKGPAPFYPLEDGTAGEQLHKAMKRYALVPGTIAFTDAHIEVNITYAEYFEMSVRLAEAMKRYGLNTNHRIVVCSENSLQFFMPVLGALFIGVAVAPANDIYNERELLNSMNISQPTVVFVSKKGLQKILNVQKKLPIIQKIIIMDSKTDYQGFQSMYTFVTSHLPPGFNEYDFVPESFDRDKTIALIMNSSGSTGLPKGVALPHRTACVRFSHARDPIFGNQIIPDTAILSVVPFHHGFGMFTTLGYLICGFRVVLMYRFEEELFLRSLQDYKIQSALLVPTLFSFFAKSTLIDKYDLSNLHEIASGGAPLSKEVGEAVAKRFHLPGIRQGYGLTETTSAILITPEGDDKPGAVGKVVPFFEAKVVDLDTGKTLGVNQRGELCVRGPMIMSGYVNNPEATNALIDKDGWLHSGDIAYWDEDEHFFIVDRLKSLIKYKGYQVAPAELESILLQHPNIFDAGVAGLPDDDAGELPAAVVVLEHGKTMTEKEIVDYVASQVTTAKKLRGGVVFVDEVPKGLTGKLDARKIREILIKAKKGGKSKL
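Purified P. pyralis luciferase (10nM final) with 10uM D-luciferin and 10uM ATP (Km levels) in 50mM Tris acetate pH 7.5, 10mM Mg acetate, 0.01% Tween-20, 0.05% BSA; qHTS 6-point titration, ~60 µM downward; luminescence read.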
Of the large screens only hits and unclear results are named; the others gave an inactive call. The call rests on the fitted dose curve; in most records, active means well fitted curve in the direction sought with a large enough effect; inconclusive means small, poorly fitted or top-dose-only effect, or another doubt; inactive means no such curve, though single readings can be large; an effect the other way counts as inactive or inconclusive.

Cc1cccc(CNc2cc(-c3ccc(N(C)C)cc3)ncn2)c1	none (no result: NPC1 prom act, ELG1 genotox, Rab9 prom act, FLuc counter)
COc1ccc(-c2cn3cccnc3n2)cc1NC(=O)c1cc(OC)c(OC)c(OC)c1	FLuc counter 21µM
O=C(Nc1nc(COc2ccccc2)cs1)C1CCC1	NPC1 prom act inconclusive, ELG1 genotox inconclusive, Rab9 prom act inconclusive, FLuc counter 12µM
O=C1NN(c2ccccc2)C(=O)/C1=C/c1ccc(-c2ccc(Cl)c(C(=O)O)c2)o1	FLuc counter inconclusive
CN(/N=C/c1ccc2c(c1)OCO2)c1ccccc1	NPC1 prom act 3.98µM, SMN2 splice up 20µM, ELG1 genotox inconclusive, Rab9 prom act 2.82µM, FLuc counter 6.75µM
COc1ccc(-c2n[nH]c(C)c2-c2ccc(Cl)cc2)c(O)c1	none
CCN1CCN(c2ccc(S(=O)(=O)N3CCCC3)cn2)CC1	none
CCN1/C(=C\C=C2\C(=O)N(c3ccccc3)C(=S)N2C)Sc2ccccc21	KinaseGlo FLuc inconclusive
c1ccc(-c2csc(Nc3ccc4c(c3)OCCO4)n2)cc1	SMN2 splice up 3.98µM, FLuc counter 0.536µM (no result: NPC1 prom act, ELG1 genotox, Rab9 prom act)
Cc1ccc2c(c1)C(=O)C(=O)N2CCCOc1ccccc1C	none (no result: SMN2 splice up)
COc1cc(OC)c(C(=O)O/N=C(\N)c2cccc(C)c2)cc1OC	FLuc counter inconclusive (no result: SMN2 splice up, KinaseGlo FLuc)
COc1cccc(NC(=O)COC(=O)c2c(F)cccc2F)c1	FLuc counter 10.7µM
C=C(C)Cn1c(-c2ccncc2)n[nH]c1=S	none
NC(=O)c1ccc(NC(=O)COC(=O)/C=C/c2ccc3c(c2)OCO3)cc1	FLuc counter 12µM (no result: SMN2 splice up, KinaseGlo FLuc)
O=C(Cc1ccccc1)Nc1ccc2[nH]ncc2c1	none (no result: SMN2 splice up, KinaseGlo FLuc)
CCOc1cc(/C=N/N=C(N)N)ccc1OCc1ccc(Cl)cc1	FLuc counter inconclusive
CC(C)(CO)CNC(=O)CCc1nnc(-c2ccc(-c3ccccc3)cc2)o1	FLuc counter 23.9µM (no result: SMN2 splice up, KinaseGlo FLuc)
CCN1CCN(Cc2ccc(NC(=O)Nc3ccc(OC)cc3)cc2)CC1	ELG1 genotox inconclusive, FLuc counter inconclusive
Cc1cc(CNC(=O)c2ccc3nc(Cc4ccccc4F)oc3c2)nn1C	NPC1 prom act 2.8µM, ELG1 genotox inconclusive, Rab9 prom act 3.2µM, FLuc counter 11µM (no result: SMN2 splice up, KinaseGlo FLuc)
N/C(=N\OC(=O)c1ccc2ccccc2c1)c1cccc([N+](=O)[O-])c1	ELG1 genotox inconclusive, FLuc counter 1.9µM
Cn1ccsc1=NC(=O)c1ccc(S(C)(=O)=O)c([N+](=O)[O-])c1	NPC1 prom act inconclusive, FLuc counter 4.8µM (no result: SMN2 splice up, KinaseGlo FLuc)
Cc1c(-c2nc(N)nc(Nc3ccccc3F)n2)oc2ccccc12	NPC1 prom act 1.6µM, SMN2 splice up 11µM, ELG1 genotox 4µM, Rab9 prom act 0.89µM, FLuc counter 3µM
O=C(c1nc(-c2ccc(Cl)cc2)n2c1CCCCC2)N1CCN(c2ccccc2F)CC1	none (no result: NPC1 prom act, SMN2 splice up, ELG1 genotox, KinaseGlo FLuc, Rab9 prom act)
CCc1ccc(-c2cn3c(n2)SCC3)cc1	NPC1 prom act 1.6µM, ELG1 genotox inconclusive, Rab9 prom act 1.4µM, FLuc counter 2.4µM (no result: SMN2 splice up)
CCOC(=O)c1c(C)oc2ccc(O)c(CN(C)C)c12	none
CC1Cc2ccccc2N1C(=O)CSc1nc2ccc(NC(=O)COc3ccccc3)cc2s1 (configuration not stated)	none (no result: NPC1 prom act, SMN2 splice up, ELG1 genotox, KinaseGlo FLuc, Rab9 prom act)
Brc1ccc(-c2csc(N/N=C/c3ccco3)n2)cc1	NPC1 prom act inconclusive, SMN2 splice up inconclusive, Rab9 prom act inconclusive, FLuc counter inconclusive
CN=c1scc(C)n1/N=C/c1ccc(O)cc1	NPC1 prom act 3.2µM, SMN2 splice up inconclusive, ELG1 genotox 3.2µM, Rab9 prom act 2.2µM, FLuc counter 3µM
Brc1cccc(-c2nnc(CN3CCN(c4ccccn4)CC3)o2)c1	none (no result: NPC1 prom act, ELG1 genotox, KinaseGlo FLuc, Rab9 prom act)
CC(C)(CO)NC(=O)c1ccc2c(c1)C(=O)c1ccccc1-2	NPC1 prom act 2.5µM, ELG1 genotox 23µM, Rab9 prom act inconclusive, FLuc counter 19µM (no result: SMN2 splice up, KinaseGlo FLuc)
O=C(NCc1ccco1)c1ccc(Oc2ccccc2)cc1	ELG1 genotox inconclusive, FLuc counter 24µM
COc1cc(C=O)ccc1OCCOCCOc1cc(C)ccc1Cl	none (no result: SMN2 splice up, KinaseGlo FLuc)
